Experiment [1] in a line: qHTS assay for small molecule agonists of the antioxidant response element (ARE) signaling pathway measured by Nrf2-dependant transcriptional activity (AID 720636; active means well fitted curve in the direction sought with a large enough effect in the repeat runs; an effect the other way counts as inactive or inconclusive;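 further: HepG2 cells with an ARE-driven luciferase reporter; % of control where 0% means no effect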). Put shortly: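 HepG2 ARE-luc reporter line, 1% dialyzed FBS; 6 hr attachment at 37 C, compound pinned in, 16 hr at 37 C/5% CO2; ONE-Glo, 30 min RT, luminescence read.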
Experiment [2] can be described thus: qHTS assay for small molecule agonists of the antioxidant response element (ARE) signaling pathway measured by Nrf2-dependant transcriptional activity - cell viability counter screen (AID 720653; active means well fitted curve in the direction sought with a large enough effect in the repeat runs; an effect the other way counts as inactive or inconclusive; further: on the % scale 0 is the no-effect control and ±100 the full control effect). The following applies: ARE-bla HepG2 viability, CellTiter-Glo ATP luminescence, 16 h; active compounds read low. An outline of the steps: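 ARE-bla HepG2 cells treated with compounds for 16 h at 37C; this counter screen measures viability as intracellular ATP by CellTiter-Glo luminescence after 30 min at room temperature.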

Experiment [3] in a line: qHTS Assay for Identifying Gametocytocidal Compounds (AID 743244).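 Further: on the % scale 0 is the no-effect control and ±100 the full control effect; actives lower the fluorescent signal which means gametocytes are killed.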 The following applies: P. falciparum 3D7 stage III-V gametocytes, alamarBlue, 72 h; max response: active compounds read low. Put shortly: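 Stage III–V gametocytes of P. falciparum 3D7 were seeded at 20,000 cells/well onto pre-dispensed compounds. After 72 h, 37 °C, 5% CO2, alamarBlue was added for another 24 h.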

The nature of experiment [4]: qHTS assay for cell viability of HEK293 cells (AID 743288). Further: on the % scale 0 is the no-effect control and ±100 the full control effect; nearly all actives have a fitted effect of over 50% in size. The following applies: ATP luminescence (CellTiter-Glo), 18 h, active compounds read low. An outline of the steps: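 Quantitative high-throughput screen: compounds were pinned onto parental HEK293 cells (2,000 per well) after a minimum 5 h settling at 37 C, incubated 18 h at 37 C, and intracellular ATP measured by luciferase luminescence.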

Experiment [5] in a line: qHTS assay for cell viability of the p53RE-bla HCT-116 cell line (AID 743292). Further: on the % scale 0 is the no-effect control and ±100 the full control effect; nearly all actives have a fitted effect of over 55% in size. Put shortly: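 Luminescent ATP quantitation (CellTiter-Glo) served as the viability read-out; reagent was added after 16 h compound exposure at 37 C and read after 30 min at room temperature. Cells: p53RE-bla HCT-116, 4,000 per well.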
A short description of experiment [6]: qHTS assay for measurement of the activity of small molecule inhibitors on Zika virus induced Caspase-3 activity in human iPSC derived neural progenitor cells (hNPCs) (AID 1224857). Further: nearly all actives have a fitted effect of over 65% in size. Further: potency means the concentration at half of the fitted maximal effect. An outline of the steps:
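Values are percent inhibition of virus-induced caspase-3/7 signal, scaled between uninfected cells and ZIKV-infected cells. Infection used 2 FFU/cell for 6 h after 1 h compound exposure.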

A short description of experiment [7]: qHTS assay for small molecule antagonists of the retinoid-related orphan receptor gamma (ROR-gamma) signaling pathway - cell viability counter screen (AID 720652; active means well fitted curve in the direction sought with a large enough effect in the repeat runs; an effect the other way counts as inactive or inconclusive;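 further: CHO reporter cells with doxycycline-induced ROR-gamma expression; series mostly up to about 92 µM; compound exposure lasted 16 hr before ATP read; on the % scale 0 is the no-effect control and ±100 the full control effect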). An outline of the steps:
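ATP-based viability readout in the ROR-gamma reporter CHO cells after 16 hr compound exposure under doxycycline induction.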

The nature of experiment [8]: qHTS for compounds that reverse cellular toxicity of Amyloid beta (A-beta) peptide in yeast: LOPAC Validation Assay (AID 720559).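 Further: plate controls were DMSO for no effect and equimolar ferric chloride plus clioquinol rescue for full effect.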 An outline of the steps:
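Activity is expressed relative to DMSO and an equimolar ferric chloride/clioquinol mix. Compounds were pinned into medium with A-beta-expressing yeast, grown 48 hr at 30 C, then read by absorbance at 600 nm.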

Experiment [9] in a line: qHTS for Activators of Parkin Expression: LOPAC Validation Assay (NLuc Reporter) (AID 720572). Put shortly: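 NLuc signal, read 10 min after reagent and following a prior FLuc read, is normalized to DMSO (0) and positive controls (100%). Cells: neuronal Parkin-promoter coincidence reporter line; compounds tested 7-point, 24 h, 37 C, 5% CO2.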
A short description of experiment [10]: qHTS for Activators of Parkin Expression: LOPAC Validation Assay (FLuc Reporter) (AID 720573). An outline of the steps: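 A neuronal cell line harbouring FLuc and NLuc reporters behind the Parkin promoter was exposed to compounds for 24 h. Firefly luciferase signal, measured after 10 min with detection reagent, was scaled to DMSO and positive-control wells.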

Experiment [11] concerns the target T1, Hexokinase-4 (Homo sapiens) + Glucokinase regulatory protein (Homo sapiens) (UniProt P35557+Q14397). Kind of experiment: qHTS assay for inhibitors of recombinant human GCK-GKRP interaction: Diaphorase-coupled assay (AID 743205). An outline of the steps: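 Inhibitors of the GCK–GKRP complex relieve GKRP suppression of GCK, detected through a G6PDH–diaphorase cascade reducing resazurin. Human GST-GCK and FLAG-GKRP are used at 10 nM with 5 mM glucose and 0.4 mM ATP.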

Experiment [12] deals with T1, Hexokinase-4 (Homo sapiens) + Glucokinase regulatory protein (Homo sapiens). Kind of experiment: qHTS assay for inhibitors of recombinant human GCK-GKRP interaction: ADP-Glo assay (AID 743206).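 Further: plate controls were DMSO plus enzyme for no effect and no enzyme for full effect.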 Put shortly: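 Pin-transferred compounds meet a 15 nM GST-GCK/15 nM FLAG-GKRP/2 uM S6P mix (dispense concentrations). ATP is then added to 0.4 mM final with 5 mM glucose, and the reaction runs 60 min at room temperature. ADP is quantified luminescently.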

Experiment [13] shares this target. Kind of experiment: qHTS assay for inhibitors of recombinant human GCK-GKRP interaction: HTRF assay (AID 743207).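 Further: 0% = DMSO with GCK present and -100% = DMSO wells lacking GCK.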 An outline of the steps: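 Steps: dispense GCK–GKRP complex (5 nM each, GST- and FLAG-tagged) with 2 uM S6P; pin in compounds; add XL665/Eu-cryptate-labelled antibodies; incubate 60 min at room temperature; read time-resolved FRET at 665 and 615 nm.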

“And” between values parts separate entries of the source, which are not always exact repeats. Equal entries are not always repeated. Values without a mark were called inactive. Results filed as inconclusive are left out. The source made the active and inactive calls. Unless noted, the call rests on the fitted dose curve; in most records, active means well fitted curve in the direction sought with a large enough effect; inconclusive means small, poorly fitted or top-dose-only effect, or another doubt; inactive means no such curve, though single readings can be large; an effect the other way counts as inactive or inconclusive.

T1 sequence (P35557 whole entry, looked up): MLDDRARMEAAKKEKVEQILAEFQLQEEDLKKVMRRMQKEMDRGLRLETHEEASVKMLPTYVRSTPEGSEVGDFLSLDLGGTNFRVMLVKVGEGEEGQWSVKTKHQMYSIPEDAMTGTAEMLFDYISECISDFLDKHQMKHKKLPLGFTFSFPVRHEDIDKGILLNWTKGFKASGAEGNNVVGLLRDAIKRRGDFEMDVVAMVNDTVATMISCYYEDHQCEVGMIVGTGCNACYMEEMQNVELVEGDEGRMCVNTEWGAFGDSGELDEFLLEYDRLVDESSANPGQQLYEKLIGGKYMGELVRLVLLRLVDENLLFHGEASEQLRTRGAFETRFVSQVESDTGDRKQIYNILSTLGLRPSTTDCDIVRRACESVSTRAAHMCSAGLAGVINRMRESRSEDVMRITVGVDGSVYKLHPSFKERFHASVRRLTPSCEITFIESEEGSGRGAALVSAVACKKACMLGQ
T1 sequence (Q14397 whole entry, looked up): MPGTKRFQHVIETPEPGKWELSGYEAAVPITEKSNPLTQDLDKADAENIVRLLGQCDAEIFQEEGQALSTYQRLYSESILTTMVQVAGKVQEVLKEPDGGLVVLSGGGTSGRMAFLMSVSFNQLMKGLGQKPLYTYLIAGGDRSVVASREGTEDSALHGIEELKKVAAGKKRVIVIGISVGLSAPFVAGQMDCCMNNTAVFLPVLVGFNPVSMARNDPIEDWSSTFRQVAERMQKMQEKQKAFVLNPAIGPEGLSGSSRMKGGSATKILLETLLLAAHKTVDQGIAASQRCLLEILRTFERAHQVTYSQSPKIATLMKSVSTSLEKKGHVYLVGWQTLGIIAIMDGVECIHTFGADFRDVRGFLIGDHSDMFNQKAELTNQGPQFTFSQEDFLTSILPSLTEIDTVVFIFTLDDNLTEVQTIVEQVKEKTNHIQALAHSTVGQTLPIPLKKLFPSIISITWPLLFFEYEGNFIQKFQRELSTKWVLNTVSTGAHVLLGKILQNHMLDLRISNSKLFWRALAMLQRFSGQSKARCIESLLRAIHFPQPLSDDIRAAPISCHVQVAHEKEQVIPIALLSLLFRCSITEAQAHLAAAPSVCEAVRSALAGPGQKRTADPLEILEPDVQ

As to `CC1(C)OC[C@@H]2O[C@@]3(C(=O)O)OC(C)(C)O[C@H]3[C@@H]2O1`, the result in experiment [1] and in experiment [5] was inactive. The max response in experiment [2] is -0.898%; in experiment [3] it was -4.16%; in [4], -6.28%. Further, the Potency entry in experiment [6] is “inactive”.
On to `CCCN(CCC)S(=O)(=O)c1ccc(C(=O)O)cc1`, for which the compound was called inactive in [1], in experiment [7] and in experiment [5]. Further, the max response in experiment [2] is 9.27% and -1.08%; in experiment [3], 12.9%; in [4] it was 7.44% and -5.93%. Also, the Potency result in [6] was “inactive”.
For `CC(C)(C)NC[C@H](O)COc1nsnc1N1CCOCC1`, the outcome in experiment [8], in [9], in experiment [10], in experiment [11], in experiment [12] and in experiment [13] was inactive. Also, in [3], the max response was -3.64%. In addition, in [6], the Potency entry was “inactive”.
`NS(=O)(=O)c1cc2c(cc1Cl)NC(CC1CCCC1)NS2(=O)=O` (stereo not drawn): in [6], the Potency entry is “inactive”.
Consider `CCOc1ccccc1C(N)=O`, for which the result in experiment [1], in experiment [7] and in experiment [5] was inactive. Further, the results for the max response in [2] and in experiment [4] were 5.3% and 9.95%, respectively. Besides, the Potency result in [6] was “inactive”.
On to `C=C[C@H]1CN2CC[C@H]1C[C@@H]2[C@@H](O)c1ccnc2ccc(OC)cc12`, for which the result in experiment [1], in experiment [7] and in [5] was inactive. Also, the max response in experiment [2] was 21.8%; in experiment [4] it was -3.56%. Besides, the Potency result in [6] is “inactive”.
For the compound `CO[C@]12C[C@@H](COC(=O)c3cncc(Br)c3)CN(C)[C@@H]1Cc1cn(C)c3cccc2c13`, the Potency result in experiment [6] is “inactive”.
With `NC(N)=NCc1cccc(I)c1`, the outcome in experiment [8], in experiment [9], in experiment [10], in experiment [11], in experiment [12] and in experiment [13] was inactive. Also, the max response in experiment [3] was 10% and 7.9%. Further, the Potency entry in [6] was “inactive”.
For the compound `CCCCCN=C(N)N/N=C/c1c[nH]c2ccc(OC)cc12`, the Potency entry in [6] was “inactive”.
For `COc1cc(C(=O)NCc2ccc(OCCN(C)C)cc2)cc(OC)c1OC`, the Potency result in [6] is “inactive”.
In the case of `CN=C(N)NCCC[C@H](N)C(=O)O`, the compound was called inactive in experiment [8], in experiment [9], in [10], in experiment [11], in [12] and in [13]. Besides, the max response in [3] was -7.79% and 5.96% and -18.7%. The Potency entry in experiment [6] was “inactive”.
Turning to `CCN1/C(=C/C=C/c2sc3ccccc3[n+]2CC)Sc2ccccc21`, the Potency in [6] was 3.16 µM (active).
As to `CC(C)NCC(O)c1ccc2ccccc2c1` (stereo not drawn), the Potency result in [6] is “inactive”.
Turning to `CCOC(=O)[C@H](CCc1ccccc1)N[C@@H](C)C(=O)N1[C@H](C(=O)O)C[C@H]2CCCC[C@@H]21`, the result in experiment [8], in experiment [9], in experiment [10], in [11], in [12] and in experiment [13] was inactive. For the same compound, the max response in experiment [3] is -0.763% and -2.8% and 30%. Further, the Potency entry in experiment [6] was “inactive”.
For the compound `CCc1nn(CCCN2CCN(c3cccc(Cl)c3)CC2)c(=O)n1CCOc1ccccc1`, in [6], the Potency result was “inactive”.
Consider `CCC1NC(=O)c2cc(S(N)(=O)=O)c(Cl)cc2N1` (stereo not drawn), for which the Potency entry in experiment [6] is “inactive”.
On the same count and under the same terms, under `O=C1c2cccc3c2[C@H](CCC3)CN1[C@@H]1CN2CCC1CC2` stands “inactive”.
`CC(C)(C)CC(C)(C)c1ccc(O)c(-n2nc3ccccc3n2)c1`: in experiment [1], the call was inactive. For the same compound, the max response in [2] was 4.4%; in experiment [3] it was -5.06%; in experiment [4], -13.9%. In addition, the Potency entry in [6] was “inactive”.
With `Nc1nc(-c2ccccc2)c(Br)c(=O)[nH]1`, the Potency result in experiment [6] is “inactive”.
The same measure, in the same setting: in the case of `N#CCC(=O)NN` it was “inactive”.
In the case of `O=C(O)c1ccc(S(=O)(=O)N(Cl)Cl)cc1`, the outcome in experiment [1], in [7] and in [5] was inactive. Also, the max response was 7.82% in experiment [2] and 0.513% in experiment [4]. Further, the Potency entry in experiment [6] was “inactive”.
Consider `OC[C@H]1O[C@@H]2O[C@H]3[C@H](O)[C@@H](O)[C@@H](O[C@H]4[C@H](O)[C@@H](O)[C@@H](O[C@H]5[C@H](O)[C@@H](O)[C@@H](O[C@H]6[C@H](O)[C@@H](O)[C@@H](O[C@H]7[C@H](O)[C@@H](O)[C@@H](O[C@H]8[C@H](O)[C@@H](O)[C@@H](O[C@H]1[C@H](O)[C@H]2O)O[C@@H]8CO)O[C@@H]7CO)O[C@@H]6CO)O[C@@H]5CO)O[C@@H]4CO)O[C@@H]3CO`, for which the compound was classed as inactive in [1], in experiment [7] and in experiment [5]. For the same compound, the max response was -6.08% in [2], 2.64% in [3] and -3.67% in experiment [4]. The Potency entry in experiment [6] is “inactive”.
For `CCCCC(CC)COC(=O)c1ccc(N(C)C)cc1` (stereo not drawn), the call in experiment [1], in experiment [7] and in experiment [5] was inactive. Moreover, the max response in experiment [2] was 0.308% and -6.35%; in experiment [3] it was 3.36%; in experiment [4], 4.36% and -3.29%. For the same compound, the Potency entry in [6] is “inactive”.
Regarding `O=C(O)CCC(=O)Nc1ccc(S(=O)(=O)Nc2nccs2)cc1`, the Potency result in experiment [6] is “inactive”.
With `COc1cc([C@H]2Oc3cc([C@H]4Oc5cc(O)cc(O)c5C(=O)[C@@H]4O)ccc3O[C@@H]2CO)ccc1O`, the compound was classed as inactive in [1], in experiment [7] and in [5]. The max response in experiment [2] was -21.7%; in experiment [3], -1.37%; in [4], 5.85%. In addition, in experiment [6], the Potency result is “inactive”.
As for `CN1CCN(CCC(=O)N2c3ccccc3Sc3ccc(C(F)(F)F)cc32)CC1`, the Potency result in [6] was “inactive”.
Turning to `CCCCCCCCCCCCCC(=O)OC(C)C`, the call in [1] and in [5] was inactive. Also, the max response in experiment [2] is -11.9%; in experiment [3], -3.41%; in experiment [4] it was -1.19%. Further, the Potency entry in experiment [6] was “inactive”.
